Measured values published in PubChem BioAssay (NCATS).
Where “and” joins values, the source holds several entries; their conditions need not be identical. Equal values may be shown once. Records with an inconclusive call do not appear. The source holds several records for some structures; these can differ, active in one and inactive in another. Values without a mark were called inactive. Calls of active or inactive are those of the source. Calls come from the whole dose curve; as a rule, active = well fitted inhibition curve with a large enough effect; inconclusive = small, poorly fitted or top-dose-only effect; inactive = flat fitted curve, though single readings scatter.

Legend:
CRL-7250 = normal cell line; experiment: Cytotoxic Profiling of Annotated Libraries Using Quantitative High-Throughput Screening (AID 1296008); conditions: Five cell lines viability, CellTiter-Glo ATP luminescence, 48-72 h; max response: stronger effect = lower value
How it was run: (§1)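 Compounds were pin-transferred onto cells and incubated 48 or 72 hr at 37 degree Celsius, 95% humidity. CellTiter-Glo was added, plates sat 10 min at room temperature, then ATP-coupled luminescence was imaged as the viability read-out.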

HEK293 = experiment: as above; conditions: Five cell lines viability, CellTiter-Glo ATP luminescence, 48-72 h; max response: stronger effect = lower value
How it was run: as §1

HaCat [1] = experiment: as above; conditions: Five cell lines viability, CellTiter-Glo ATP luminescence, 48-72 h; max response: stronger effect = lower value
How it was run: as §1

KB-3-1 = experiment: as above; conditions: Five cell lines viability, CellTiter-Glo ATP luminescence, 48-72 h; max response: stronger effect = lower value
How it was run: as §1

NIH3T3 = experiment: as above; conditions: Five cell lines viability, CellTiter-Glo ATP luminescence, 48-72 h; max response: stronger effect = lower value
How it was run: as §1

HACAT [2] = experiment: qHTS assay to identify novel small-molecules to repurpose for Merkel cell carcinoma treatment (AID 1296009); conditions: MCC and control cell lines, CellTiter-Glo viability, 72 h; series mostly up to 44.8 µM
How it was run: (§2)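 Viability readout: ATP luminescence (CellTiter-Glo) after 72 hr drug exposure at 37 degree celsius. Dose-response format was 8 points for NPC and 11 points for MIPE; data normalized to in-plate controls.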

HEK293T = experiment: as above; conditions: MCC and control cell lines, CellTiter-Glo viability, 72 h; at 44.8 µM (top of the series) unless noted
How it was run: as §2

MCC-13 = experiment: as above; conditions: MCC and control cell lines, CellTiter-Glo viability, 72 h; series mostly up to 46 µM
How it was run: as §2

MCC-26 = experiment: as above; conditions: MCC and control cell lines, CellTiter-Glo viability, 72 h; series mostly up to 46 µM
How it was run: as §2

MKL-1 = experiment: as above; conditions: MCC and control cell lines, CellTiter-Glo viability, 72 h; series mostly up to 46 µM
How it was run: as §2
% is set by controls: 0 for no effect and ±100 for the full control effect; potency is the fitted concentration of half-maximal effect.
Note: nearly all actives have a fitted effect of over 60% in size.

Structure (SMILES)	max response (CRL-7250)	outcome (HEK293)	max response (HaCat [1])	outcome (HaCat [1])	max response (KB-3-1)	outcome (KB-3-1)	max response (NIH3T3)	outcome (NIH3T3)	Potency (HACAT [2])	outcome (HEK293T)	Potency (MCC-13)	Potency (MCC-26)	Potency (MKL-1)	outcome (CRL-7250)	max response (HEK293)	Potency (CRL-7250)	Potency (HEK293)	Potency (HaCat [1])	Potency (KB-3-1)	Potency (NIH3T3)
CCCn1c(=O)c2[nH]c(-c3cnn(Cc4cccc(C(F)(F)F)c4)c3)nc2n(CC)c1=O	-9.35%	inactive	-0.725%	inactive	0.919%	inactive	1.05%	inactive	inactive	inactive	inactive	inactive	inactive	–	–	–	–	–	–	–
O=C(O)CCCc1c[nH]c2ccccc12	-4.82%	–	4.3% and 3.03%	–	0.51%	inactive	-1.55% and 2.66%	–	–	–	inactive	inactive	inactive	inactive	-0.171% and -7.8%	–	–	–	–	–
CNC(=O)c1ccc(-c2cnc3ncc(Cc4ccc5ncccc5c4)n3n2)cc1F	-2.64%	inactive	-3.74% and -10.2%	–	3.93% and 3.42%	–	-7.6% and -25.4%	–	–	inactive	inactive	inactive	inactive	inactive	–	–	–	–	–	–
NC(=O)c1c(OCc2c(F)cc(Br)cc2F)nsc1NC(=O)NCCCCN1CCCC1	–	–	–	inactive	–	–	–	–	inactive	–	–	–	inactive	–	–	4.69 µM (active) and 8.2 µM (active)	14.8 µM (active)	26.4 µM (active)	9.35 µM (active)	235 nM (active) and 2.06 µM (active)
COc1ccc(-n2nc(C(N)=O)c3c2C(=O)N(c2ccc(N4CCCCC4=O)cc2)CC3)cc1	-14% and -8.05%	–	-4.25%	inactive	6.22% and -0.472%	–	-1.07% and 4.24%	–	inactive	–	inactive	inactive	inactive	–	2.24%	–	–	–	–	–
COc1cccc(Nc2c(C(N)=O)cnc3c(C)cc(S(=O)(=O)c4cccc(C(=O)N(C)C)c4)cc23)c1	-20.3%	–	2.69%	–	-2.62% and -18.7%	–	-0.878%	–	–	–	inactive	inactive	inactive	inactive	–	–	12.9 µM (active)	–	–	–
CS(=O)(=O)c1ccc(-c2cnc(N)c(C(=O)Nc3ccccc3)n2)cc1	-11%	–	-14.1%	inactive	–	inactive	–	–	inactive	–	inactive	inactive	inactive	inactive	–	–	11.6 µM (active)	–	–	14.8 µM (active) and 5.17 µM (active)
Cc1ccc(NC(=O)C2(c3ccc4c(c3)OC(F)(F)O4)CC2)nc1-c1cccc(C(=O)O)c1	-5.91%	inactive	-0.152%	–	–	inactive	–	inactive	–	inactive	1.18 µM (active)	0.833 µM (active)	–	–	–	187 nM (active)	0.0372 µM (active)	0.418 µM (active)	0.0526 µM (active)	93.5 nM (active)
CC(O)C1C(=O)N2C(C(=O)O)=C(SC3CNC(C(=O)N(C)C)C3)C(C)C12 (stereo not given)	-9.97% and 0.421%	–	0.187%	inactive	5.3%	inactive	0.991% and 3.69%	–	inactive	–	inactive	inactive	inactive	–	-5.51% and 0.11%	–	–	–	–	–
COc1cc(-c2nn(C3CCC(N4CCN(C(C)=O)CC4)CC3)c3ncnc(N)c23)ccc1NC(=O)c1cc2ccccc2n1C (stereo not given)	-38.4%	–	-22.8%	–	-0.49%	–	-32.1% and -29.8%	–	–	–	–	–	3.72 µM (active)	–	-12.7%	–	–	3.66 µM (active)	20.6 µM (active)	–
COc1cc2c(Nc3ccc(NC(=O)c4ccccc4)cc3)ncnc2cc1OCCCN1CCOCC1	5%	–	–	–	-17.8%	–	–	–	–	–	inactive	inactive	–	–	-7.34%	–	23.1 µM (active)	7.31 µM (active)	–	14600 nM (active)
Clc1cccc(-c2nnnn2Cc2cccnc2)c1Cl	-2.93%	–	3% and -9.84%	–	–	inactive	-9.84% and -14.4%	–	–	–	inactive	inactive	inactive	–	-0.348%	–	26.4 µM (active)	–	–	–
